Data from PubChem BioAssay AID430 (Sanford-Burnham Center for Chemical Genomics, 2006).
The campaign covered roughly 63,000 compounds. About 1,100 (1.7%) were called active. Many of the other results were omitted from the sample, so actives are more common in it than they were. Results with a measured potency or affinity are listed apart. Unmarked numbers belong to inactive results. Rule as the data show it: active = cytotoxicity above about 50%; inactive = the rest.

Assay: cytotoxicity in HPDE-C7 cells, cell-based, fluorescence, HTS (AID 430);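 also: cells exposed to compound for 48 hours before viability readout; 0% = vehicle and 100% = reference cytotoxic drug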
Details: HPDE-C7 pancreatic duct cells viability, at 10 µM, hits give high values

SMILES	cytotoxicity
CCOC(=O)C1=C(C)NC(C)=C(C(=O)OCC)C1C(=O)OCC(=O)N1CCC(C)CC1	0%
CCN=C1SC(CC(=O)Nc2ccc(C(F)(F)F)cc2)C(=O)N1CC (stereo not given)	-10.9%
CC1(C)Cc2c(C#N)c(N3CCN(C(=O)c4ccco4)CC3)nc(-c3ccco3)c2CS1	51.7% (active)
Cn1cc(/C=N/n2cnc3scc(-c4ccccc4)c3c2=O)c2ccccc21	68.4% (active)
O=C(Nc1ccc(N2CCOCC2)c(Cl)c1)c1ncn[nH]1	-2.8%
Cn1cc(C(=O)NC2CCCCCC2)c(=O)c2cc(S(=O)(=O)N3CCCC3)ccc21	-2.6%
CCOC(=O)c1oc2ccc(S(=O)(=O)N3CCC(C)CC3)cc2c1C	16.8%
CCCCN(C(=O)NC(=O)Nc1ccccc1OC)S(C)(=O)=O	-3.1%
COc1ccc(S(=O)(=O)N(CC(=O)NCCCN(C)C)c2ccc(C)cc2)cc1OC	1%
CCCCn1c(NC(=O)c2ccccc2)c(C#N)c2nc3ccccc3nc21	101% (active)
O=C(c1cccs1)N(Cc1cccc(Cl)c1)C1CCS(=O)(=O)C1 (stereo not given)	-4.1%
COc1ccc(N2CC(C(=O)NCCCN3CCOCC3)CC2=O)cc1 (stereo not given)	3.4%
Cc1c(C(=O)Nc2ccc(F)cc2)oc2ccc(S(=O)(=O)N3CCC4(CC3)OCCO4)cc12	11.5%
COc1nc(-c2ccccc2)cc(C(F)(F)F)n1	-11.8%
Cc1oc2ccc(OC(=O)N3CCOCC3)cc2c1C(=O)OC(C)C	-25.5%
COc1ccc(-c2nnc(NC(=O)c3ccc(S(=O)(=O)N4CCc5ccccc5C4)cc3)o2)cc1	40.7%
COc1cc(C2C(C#N)=C(C)NC3=C2C(=O)c2ccccc23)cc(OC)c1OC (stereo not given)	76.3% (active)
COc1ccc2[nH]c(=O)c(CN(Cc3ccco3)C(=O)c3ccccc3)cc2c1	-8.8%
CCOc1ccccc1NC(=O)Cn1nnc(C(=O)NCc2ccco2)c1N	63% (active)
CCOC(=O)c1ccc(Oc2cc(C)nc(SC)n2)cc1	50.9% (active)
COc1ccc(C)cc1S(=O)(=O)N(CC(=O)O)c1ccccc1	-0.9%
c1coc(CNc2nc(N3CCCCC3)nc3ccccc23)c1	25.2%
COCCNC(=O)c1c(N)n(/N=C/c2cccs2)c2nc3ccccc3nc12	42.8%
COc1cc(C2C(C#N)=C(N)Oc3cc(N)ccc32)cc(OC)c1OC (stereo not given)	58.5% (active)

SMILES	cytotoxicity
O=C(C1CCN(S(=O)(=O)c2ccc(Br)s2)CC1)N1CCc2ccccc21	10.9%
CN(C)C(=O)c1nc(C#N)c(N(C)C)o1	8.3%
O=C(CCN1c2ccccc2Sc2ccccc21)OCc1nnc(-c2ccccc2)o1	5.5%
N#CCCN(Cc1cccnc1)C(=O)c1ccc(S(=O)(=O)N2CCOCC2)cc1	-11%
c1ccc(CN2CCN(c3ncccn3)CC2)nc1	6%
COc1ccc(OC)c(C2CC(=O)c3c([nH]c(C(=O)OCC4CCCO4)c3C)C2)c1 (stereo not given)	8.2%
O=C(Oc1cccc(Br)c1)c1cccnc1	-5%
Cc1cccc(Cn2c(SCCN3CCOCC3)nc3c2c(=O)n(C)c(=O)n3C)c1	-7.8%
COc1ccc(CN2CCC(=O)NC2=O)cc1	6.7%
CCOC(=O)c1c(C)[nH]c(C(=O)Cn2c(=O)c3c(ncn3CC)n(Cc3ccccc3)c2=O)c1C	4.9%
COc1ccc(CNC(=O)C2CC(c3ccc(F)cc3)=NO2)cc1 (stereo not given)	1%
CCCc1ccc(Oc2cn[nH]c2-c2ccc(O)cc2O)cc1	44.2%
COCC(=O)Nc1nc2n(n1)C(c1ccc(OC)cc1)CC(c1ccc(OC)cc1)N2 (stereo not given)	2.7%
Fc1cccc2sc(Nc3nnc(-c4ccco4)o3)nc12	53.7% (active)
CCOC(=O)N1CCN(C(=O)c2ccc3c(c2)sc2nc(-c4ccccc4)cn23)CC1	2.8%
CCC(NC(=O)Nc1ncccc1C)(C(F)(F)F)C(F)(F)F	-6.7%
CC(=O)C1=C(C)OC(N)=C(C#N)C1c1ccco1 (stereo not given)	-2.2%
O=C(c1cccs1)N1CCN(S(=O)(=O)N2CCOCC2)CC1	-21.3%
COc1ccc(CN(C)C2CCCCC2)cc1	12.6%
CCCn1c(C)nc2c(c1=O)c1nc3ccccc3nc1n2-c1ccc2c(c1)OCCO2	51.4% (active)
CCOC(=O)C1=C(c2ccccc2)NC(SCC(=O)Nc2ccccc2C)=C(C#N)C1c1ccco1 (stereo not given)	32.9%
CCN1CCc2c(C#N)c(N3CCCCC3)nc(NCc3ccccc3)c2C1	30.7%
CCn1c(SCc2nc3ccccc3[nH]2)nnc1-c1ccccc1OC	-14.9%
Cc1cccnc1Nc1nc(-c2ccc(O)cc2O)cs1	67.2% (active)

SMILES	cytotoxicity
N#C/C(=C(/O)CN1CCOCC1)c1nc2ccccc2s1	1.3%
Cc1nn(-c2nc3ccccc3s2)c(N)c1-c1ccccc1	6.1%
CCOC(=O)Nc1ccc(S(=O)(=O)Nn2cnnc2)cc1	-3.3%
CCCc1cc(C(=O)Nc2sc(C(C)=O)c(C)c2C(=O)OCC)no1	-5.5%
O=C1c2ccccc2C(=O)N1CC#CCN1CCN(C2CCCCC2)CC1	2.6%
c1ccc2c(c1)nc(N1CCOCC1)c1c3ccccc3[nH]c21	-21.6%
CCn1c(N2CCC(Cc3ccccc3)CC2)nc2c1c(=O)[nH]c(=O)n2C	-25.9%
CN(C)S(=O)(=O)c1cccc(C(=O)OCC(=O)Nc2ccccc2OC(F)F)c1	0.1%
CCOC(=O)c1[nH]c(C)c(C(=O)Nc2ccc(Cl)cc2)c1C	-8.4%
COc1ccc(C2C(C#N)=C(N)Oc3cc(O)ccc32)cc1OC (stereo not given)	-6.7%
O=S1(=O)N=C(Nc2nc3c(s2)CCCC3)c2ccccc21	-10%
COc1ccc(-n2nnnc2SCC(=O)NCCc2ccc(OC)c(OC)c2)cc1	-0.4%
COc1ccc(CNC(=O)c2cnc3scc(C)n3c2=O)cc1	-6.4%
Cc1ccc(-n2nnc3c(=O)n(Cc4cccc(C)c4)cnc32)cc1	0.4%
Cc1nc(N2CCN(C(=O)c3ccco3)CC2)c2c3c(sc2n1)CCC3	8.5%
Cc1ccc(C)c(S(=O)(=O)c2c(N)n(/N=C/c3ccco3)c3nc4ccccc4nc23)c1	33.6%
CC(=O)Nc1ccc(S(=O)(=O)NCC2CCC(C(=O)N3CCCCCC3)CC2)cc1 (stereo not given)	-6.2%
CCOC(=O)c1ccc(NC(=O)CSc2nc3c(c(=O)n2C)SC(C)C3)cc1 (stereo not given)	1.1%
Cc1ccc(C(=O)Nc2ncc(Cc3ccc(F)cc3)s2)o1	57.5% (active)
CN(C(=O)c1cccc(C#N)c1)c1nnc(-c2ccccn2)s1	-2%
COc1cc(NS(=O)(=O)c2cc(C)ccc2OC)c(OC)cc1Cl	-0.5%
CCOC(=O)CCC(=O)Nc1ccc(S(=O)(=O)N2CCCC2)cc1	-1.2%
Cc1cccc(-n2c(SCC(=O)Nc3ccc4c(c3)OCO4)nnc2-c2ccoc2C)c1	65.5% (active)
O=C(CCCN1CCOCC1)c1ccc2c(c1)OCCO2	7.8%

SMILES	cytotoxicity
Cc1cc(N2C(=O)C3C4C=CC(C4)C3C2=O)no1 (stereo not given)	-1%
CN(C)c1ccc(C(=S)N2CCOCC2)cc1Br	-13.8%
CC(=O)c1sc(NC(=O)C=C(C)C)nc1C	1.3%
Cn1c(N)c(C(=O)CSc2nc3ccccc3n2-c2ccccc2)c(=O)n(C)c1=O	106% (active)
CSCC[C@@H](Nc1nc(-c2ccccc2)nc2c1oc1ccccc12)C(=O)O	7.2%
CCc1c(O)nc(SCC(=O)Nc2ccc(C)cc2)n(C2CCCCC2)c1=O	51.2% (active)
CCCOc1ccc(C(=O)NCc2cccnc2)cc1	-13.2%
CCOc1ccc2nc(NC(=O)CN3CCC(n4nnc5cc(F)ccc54)CC3)sc2c1	55.7% (active)
Fc1cccc(C2CC(c3cccc(Br)c3)Nc3nnnn32)c1 (stereo not given)	-20.3%
c1ccc(N(c2ccccc2)c2nc(N3CCOCC3)nc(N3CCOCC3)n2)cc1	4.8%
CCCn1c(Sc2nnnn2-c2ccccc2)n[nH]c1=O	-7.4%
O=C(Cn1c(=O)[nH]c2ccsc2c1=O)N1CCN(c2ccc(F)cc2)CC1	9.5%
Cc1ccc(S(=O)(=O)N(CCC#N)CCN2CCCC2)cc1	-4.9%
COc1ccc(C(=O)N(Cc2ccco2)Cc2cc3cc(C)ccc3[nH]c2=O)cc1OC	4.2%
Cc1ccc(-c2noc(CSc3nc(N)cc(N)n3)n2)cc1	-1.6%
CC(C)CSc1nc2c(c(=O)[nH]c(=O)n2C)n1CC(O)COc1cccc2ccccc12 (stereo not given)	68.7% (active)
COC(=O)c1c(NC(=O)c2ccc(Br)s2)sc2c1CCC2	53.5% (active)
Cc1cc(C(=O)Nc2nnc(C3CCCCC3)s2)cs1	6.3%
C=CCNc1nc(-c2cccc(OC)c2O)nc2ccccc12	-3%
CCOC(=O)c1nc2ccccc2s1	-0.3%
COC(=O)c1ccccc1NC(=O)CN1CCN(C(=O)c2ccco2)CC1	4.2%
Cc1[nH]c2ccc(-c3nnc(SCC(=O)c4ccccc4F)o3)cc2c1C	66.4% (active)
Cc1ccc(C(=O)c2coc3ccc(O)c(CN4CCN(C)CC4)c23)cc1	-5.9%
